Test results: PubChem BioAssay (NCATS)
Results filed as inconclusive are left out. Calls of active or inactive are those of the source. Calls come from the whole dose curve; as a rule, active = well fitted curve in the direction sought with a large enough effect; inconclusive = small, poorly fitted or top-dose-only effect, or another doubt; inactive = no such curve, though single readings can be large; an effect the other way counts as inactive or inconclusive.

Experiments:
Hek293T = assay: Primary qHTS to identify gynecologic anti-cancer compounds using libraries of approved drugs and bioactive compounds (AID 1345084); settings: Gynecologic cancer cell panel viability, ATPlite luminescence, 48 h, control line for the selectivity index; series mostly up to 57.5 µM; note: nearly all actives have a fitted effect of over 55% in size
Outline: (§1)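 Cells, 1,000 per well, plated 16 h, then exposed 48 h at 37 C to compounds. Viability by ATPlite luminescence after 15 min at room temperature.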

JEG-3 = assay: as above; settings: Gynecologic cancer cell panel viability, ATPlite luminescence, 48 h; series mostly up to 57.5 µM
Outline: as §1

OV90 = assay: as above; settings: Gynecologic cancer cell panel viability, ATPlite luminescence, 48 h; series mostly up to 57.5 µM
Outline: as §1

PA-1 = assay: as above; settings: Gynecologic cancer cell panel viability, ATPlite luminescence, 48 h; series mostly up to 57.5 µM
Outline: as §1

Tov-21-G = assay: as above; settings: Gynecologic cancer cell panel viability, ATPlite luminescence, 48 h; series mostly up to 57.5 µM
Outline: as §1

Tov112D = assay: as above; settings: Gynecologic cancer cell panel viability, ATPlite luminescence, 48 h; series mostly up to 57.5 µM
Outline: as §1

[1] = Drug repurposing screens with cells derived from glioblastoma tumor samples (AID 1345199); settings: GBM patient neurospheres viability, ATP luminescence, 48 h; note: nearly all actives have a fitted effect of over 40% in size; note: potency is the fitted concentration of half-maximal effect
Outline: (§2)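 Four patient lines of CD133+ GBM neurospheres were screened at several concentrations; hits were retested in those lines plus three slower-growing GBM lines, using 48-hour treatment and ATP-based viability.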

astro = assay: as above; settings: viability, ATP luminescence, 48 h; series mostly up to 45.9 µM
Outline: as §2

SKOV3 = assay: Primary qHTS to identify gynecologic anti-cancer compounds using libraries of approved drugs and bioactive compounds (AID 1345084); settings: Gynecologic cancer cell panel viability, ATPlite luminescence, 48 h; series mostly up to 57.5 µM; note: nearly all actives have a fitted effect of over 55% in size
Outline: as §1

[2] = at 45.9 µM (top of the series), tumour line B
[3] = at 45.9 µM (top of the series), tumour line D
[4] = at 46.1 µM (top of the series), tumour line C
[5] = at 20 µM (top of the series), tumour line C
[6] = at 21.2 µM (top of the series), tumour line B
[7] = at 21.2 µM (top of the series), tumour line D
[8] = at 21.3 µM (top of the series), tumour line A
[9] = at 46 µM (top of the series), tumour line A
% is set by controls: 0 for no effect and ±100 for the full control effect.

CC(C)NCC(O)c1ccc2ccccc2c1 (configuration not stated)
inactive: Potency (Hek293T) | Potency (JEG-3) | Potency (OV90) | Potency (PA-1) | Potency (Tov-21-G) | Potency (Tov112D) | activity, negative = cell killing [1, 2] -12.4% | activity, negative = cell killing [1, 3] -5.15% | activity, negative = cell killing [1, 4] -5.59% | Potency (astro)

NS(=O)(=O)c1cc(C(=O)O)cc(N2CCCC2)c1Oc1ccccc1
inactive: Potency (Hek293T) | Potency (JEG-3) | Potency (OV90) | Potency (PA-1) | Potency (Tov-21-G) | Potency (Tov112D) | activity, negative = cell killing [1, 5] 0.209% | activity, negative = cell killing [1, 6] -9.72% | activity, negative = cell killing [1, 7] -3.36% | activity, negative = cell killing [1, 8] -12.4% | Potency (astro)

CC(C)(C)NC[C@H](O)COc1nsnc1N1CCOCC1
inactive: Potency (Hek293T) | Potency (JEG-3) | Potency (OV90) | Potency (PA-1) | Potency (Tov-21-G) | Potency (Tov112D) | activity, negative = cell killing [1, 2] -9.83% | activity, negative = cell killing [1, 3] -20.5% | activity, negative = cell killing [1, 4] -12.6% | Potency (astro)

Cc1cc(C)cc(OCC2CNC(=O)O2)c1 (configuration not stated)
inactive: Potency (Hek293T) | Potency (JEG-3) | Potency (OV90) | Potency (PA-1) | Potency (Tov-21-G) | Potency (Tov112D) | activity, negative = cell killing [1, 2] 0.397% | activity, negative = cell killing [1, 3] -17.2% | activity, negative = cell killing [1, 9] -25.9% | activity, negative = cell killing [1, 4] 3.04% | Potency (astro)

Cc1ccc(S(=O)(=O)NC(=O)NC2CCCC2)cc1
inactive: Potency (Hek293T) | Potency (JEG-3) | Potency (OV90) | Potency (PA-1) | Potency (Tov-21-G) | Potency (Tov112D) | activity, negative = cell killing [1, 2] -10.4% | activity, negative = cell killing [1, 3] -9.83% | activity, negative = cell killing [1, 4] -7.67% | Potency (astro)

COc1ccccc1N1CCN(CCCCNC(=O)c2ccc(-c3ccc(C(C)=O)cc3)cc2)CC1
inactive: Potency (Hek293T) | Potency (JEG-3) | Potency (OV90) | Potency (PA-1) | Potency (Tov-21-G) | Potency (Tov112D)

COc1cc(NS(=O)(=O)c2ccc(N)cc2)ncn1
inactive: Potency (Hek293T) | Potency (JEG-3) | Potency (OV90) | Potency (PA-1) | Potency (Tov-21-G) | Potency (Tov112D) | activity, negative = cell killing [1, 5] 5.16% | activity, negative = cell killing [1, 6] 4.65% | activity, negative = cell killing [1, 7] -16.4% | Potency (astro)

CC(=O)O[C@]1(C(C)=O)CC[C@H]2[C@@H]3C=C(C)C4=CC(=O)CC[C@]4(C)[C@H]3CC[C@@]21C
inactive: Potency (Hek293T) | Potency (JEG-3) | Potency (OV90) | Potency (PA-1) | Potency (Tov-21-G) | Potency (Tov112D) | activity, negative = cell killing [1, 5] -0.988% | activity, negative = cell killing [1, 6] -20.3% | activity, negative = cell killing [1, 7] 13.6% | Potency (astro)

O=[N+]([O-])c1cccc(S(=O)(=O)NCCNS(=O)(=O)c2cccc([N+](=O)[O-])c2)c1
inactive: Potency (Hek293T) | Potency (JEG-3) | Potency (OV90) | Potency (PA-1) | Potency (Tov-21-G) | Potency (Tov112D) | activity, negative = cell killing [1, 2] -14.3% | activity, negative = cell killing [1, 3] -9.35% | activity, negative = cell killing [1, 4] -36.6% | Potency (astro)

CCc1oc2ccccc2c1C(=O)c1cc(I)c(O)c(I)c1
inactive: Potency (Hek293T) | Potency (JEG-3) | Potency (OV90) | Potency (PA-1) | Potency (Tov-21-G) | Potency (Tov112D) | activity, negative = cell killing [1, 4] -3.24%

CC(=O)NCCCCCC(=O)O
inactive: Potency (Hek293T) | Potency (JEG-3) | Potency (OV90) | Potency (PA-1) | Potency (Tov-21-G) | Potency (Tov112D) | activity, negative = cell killing [1, 2] -15.6% | activity, negative = cell killing [1, 3] -10% | activity, negative = cell killing [1, 9] -23.3% | activity, negative = cell killing [1, 4] -20.2% | Potency (astro)

Nc1ccc(S(=O)(=O)NCc2ccccc2)cc1
inactive: Potency (Hek293T) | Potency (JEG-3) | Potency (OV90) | Potency (PA-1) | Potency (Tov-21-G) | Potency (Tov112D) | activity, negative = cell killing [1, 2] 0.545% | activity, negative = cell killing [1, 3] -1.8% | activity, negative = cell killing [1, 4] -10.5% | Potency (astro)

O=C(c1ccc(F)cc1)C1CCN(CCn2c(=S)[nH]c3ccccc3c2=O)CC1
inactive: Potency (Hek293T) | Potency (JEG-3) | Potency (OV90) | Potency (SKOV3) | Potency (Tov-21-G) | Potency (Tov112D) | activity, negative = cell killing [1, 2] -29.1%
active: Potency ([1]; tumour line A) 12.6 µM | Potency ([1]; tumour line C) 20.6 µM

O=C(CN1CCN(Cc2ccc3c(c2)OCO3)CC1)N1c2ccccc2Sc2ccccc21
inactive: Potency (Hek293T) | Potency (JEG-3) | Potency (OV90) | Potency (PA-1) | Potency (Tov-21-G) | Potency (Tov112D)

Oc1ccc(Cl)cc1Cc1cc(Cl)ccc1O
inactive: Potency (Hek293T) | Potency (JEG-3) | Potency (OV90) | Potency (PA-1) | Potency (Tov-21-G) | Potency (Tov112D)
active: Potency (astro) 11.2 µM

O=C(O)C(Cc1cc(I)c(O)c(I)c1)c1ccccc1 (configuration not stated)
inactive: Potency (Hek293T) | Potency (JEG-3) | Potency (OV90) | Potency (SKOV3) | Potency (Tov-21-G) | Potency (Tov112D) | activity, negative = cell killing [1, 2] 4.75% | activity, negative = cell killing [1, 3] -5.57% | activity, negative = cell killing [1, 9] -25.7% | activity, negative = cell killing [1, 4] -25.5%

CN1CCN(C2=Nc3ccccc3Sc3ccc(Cl)cc32)CC1
inactive: Potency (Hek293T) | Potency (JEG-3) | Potency (OV90) | Potency (SKOV3) | Potency (Tov-21-G) | Potency (Tov112D) | activity, negative = cell killing [1, 4] -6.22%
active: Potency ([1]; tumour line A) 7.94 µM | Potency ([1]; tumour line D) 17.8 µM

COc1cc(C)nc(-n2nc(C)cc2OC)n1
inactive: Potency (Hek293T) | Potency (JEG-3) | Potency (OV90) | Potency (PA-1) | Potency (Tov-21-G) | Potency (Tov112D) | activity, negative = cell killing [1, 5] 16.5% | activity, negative = cell killing [1, 6] 1.89% | activity, negative = cell killing [1, 7] -16% | activity, negative = cell killing [1, 8] -15.4% | Potency (astro)

COc1cc([C@H]2Oc3cc([C@H]4Oc5cc(O)cc(O)c5C(=O)[C@@H]4O)ccc3O[C@@H]2CO)ccc1O
inactive: Potency (Hek293T) | Potency (JEG-3) | Potency (OV90) | Potency (SKOV3) | Potency (Tov-21-G) | Potency (Tov112D) | activity, negative = cell killing [1, 2] -0.835% | activity, negative = cell killing [1, 3] -13.1% | activity, negative = cell killing [1, 4] -7.07%

CCCCN=C(N)N=C(N)N
inactive: Potency (Hek293T) | Potency (JEG-3) | Potency (OV90) | Potency (PA-1) | Potency (Tov-21-G) | Potency (Tov112D) | activity, negative = cell killing [1, 2] -13.5% | activity, negative = cell killing [1, 3] -11% | activity, negative = cell killing [1, 4] -8.24% | Potency (astro)
